Assay results reported in PubChem BioAssay (Tox21).
Results filed as inconclusive are left out. A call without a number means that no potency is given here. Values without a mark were called inactive. Activity calls are given as the source filed them. The call rests on the fitted dose curve.

target: 5-hydroxytryptamine receptor 2A (Homo sapiens) (UniProt P28223); assay: 5-hydroxytryptamine receptor 2A (HTR2A) small molecule agonists, cell-based qHTS assay (AID 1963587); details: HTR2A-CHO cells, calcium flux fluorescence, agonist mode; series mostly up to 76.8 µM; activation: at the top concentration; further: nearly all actives have a fitted effect of over 30% in size
Text: National Center for Advancing Translational Sciences [NCATS]
Division of Preclinical Innovation [DPI]
U.S. Environmental Protection Agency [EPA]
National Institutes of Environmental Health Sciences [NIEHS]
National Toxicology Program [NTP]
U.S. Food and Drug Administration [FDA]
The HTR2A receptor is a subtype of the 5-HT2 receptor that belongs to the serotonin receptor family and is a G protein-coupled receptor (GPCR). The HTR2A-CHO cell line stably expressing human 5-hydroxytryptamine receptor 2A (HTR2A) can be used for screening agonists of interactions between 5-HT2 and its ligands. The HTR2A-CHO calcium flux assay is a homogeneous fluorescence-based assay for detecting the intracellular calcium level using FDSS kinetic plate reader system.
HTR2A-CHO cells were dispensed at 2000 cells/3uL/well in 1536-well black-clear bottom plates using a Multidrop Dispenser. After the assay plates were incubated at a 37 C/5% CO2 incubator for 18 h, 3 uL of Dye Loading Buffer was transferred to the assay plate by a Flying Reagent Dispenser. The assay plates were incubated at 37 C for 1h. For agonist mode, 23 nL of compounds dissolved in DMSO, positive controls or DMSO only was transferred to the assay plate by a pin tool. The fluorescence intensity in the plates was measured using FDSS 7000EX kinetic plate reader for 2 min at 1 sec intervals.
Potency means the concentration at half of the fitted maximal effect.

Sequence of 5-hydroxytryptamine receptor 2A (Homo sapiens) (P28223 whole entry, looked up): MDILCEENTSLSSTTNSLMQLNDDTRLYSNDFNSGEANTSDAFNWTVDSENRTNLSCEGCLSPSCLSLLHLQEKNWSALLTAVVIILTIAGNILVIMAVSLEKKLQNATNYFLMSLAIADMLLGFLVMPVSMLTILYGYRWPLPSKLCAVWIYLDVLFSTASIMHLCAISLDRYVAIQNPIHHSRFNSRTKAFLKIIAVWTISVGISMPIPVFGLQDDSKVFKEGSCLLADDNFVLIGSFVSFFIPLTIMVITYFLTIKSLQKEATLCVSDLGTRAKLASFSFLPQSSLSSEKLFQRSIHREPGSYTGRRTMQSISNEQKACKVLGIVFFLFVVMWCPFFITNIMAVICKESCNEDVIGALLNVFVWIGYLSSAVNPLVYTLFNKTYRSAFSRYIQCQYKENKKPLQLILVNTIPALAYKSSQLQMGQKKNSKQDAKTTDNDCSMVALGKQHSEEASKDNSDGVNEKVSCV

Compound	Potency	activation
CC[N+]1(C)CCCC1	inactive	
CC(C)NC(=O)N1CC(=O)N(c2cc(Cl)cc(Cl)c2)C1=O	inactive	
C[N+]1(C)CCCCC1		0.297%
CC(C)CC(C)(c1ccc(O)cc1)c1ccc(O)cc1		11%
CCCCC(CC)COC(=O)Cl (stereo not given)	inactive	
BrCCBr	inactive	
O=NN1CCCCCCC1	inactive	
CC(C)(c1ccccc1)c1cc(-n2nc3ccccc3n2)c(O)c(C(C)(C)c2ccccc2)c1		-2.72% [at 35.6 µM]
CCc1cnc(C2=NC(C)(C(C)C)C(=O)N2)c(C(=O)O)c1 (stereo not given)	inactive	
COC(=O)c1c(C(F)F)nc(C(F)(F)F)c(C2=NCCS2)c1CC(C)C		12.9%
CCOc1cc(C=O)ccc1O	inactive	
CC(C)(C1CCC(O)CC1)C1CCC(O)CC1 (stereo not given)		-3.24%
[O-][Cl+2]([O-])O	inactive	
CC(C)Oc1cc(-n2nc(C(C)(C)C)oc2=O)c(Cl)cc1Cl	inactive	
OC(Cc1ccccc1Cl)(Cn1cncn1)C1(Cl)CC1 (stereo not given)		9.33%
CNC(=O)Oc1cccc2c1OC(C)(C)C2	inactive	
CC(C)CCCCCOC(=O)c1ccccc1C(=O)OCCCCCC(C)C		-0.897%
CCN(CC)C(=O)/C(Cl)=C(\C)OP(=O)(OC)OC	inactive	
C[C@]12CCC(=O)C=C1CC[C@@H]1[C@@H]2CC[C@]2(C)C(=O)CC[C@@H]12	inactive	
C=CCCl		0.175%

Compound	Potency	activation
Cc1cccc(N)c1C	inactive	
Nc1ccc(N=Nc2ccc(-c3ccc(N=Nc4c(S(=O)(=O)O)cc5cc(S(=O)(=O)O)c(N=Nc6ccccc6)c(O)c5c4N)cc3)cc2)c(N)c1	31.6 µM (active)	
OCC1CO1 (stereo not given)	inactive	
CC(C)=CCN1CC[C@@]2(C)c3cc(O)ccc3C[C@@H]1[C@@H]2C		3.13%
CC(COc1ccc(Oc2ccccc2)cc1)Oc1ccccn1 (stereo not given)		0.248%
Nc1ccc(Br)cc1	inactive	
c1ccc(N=NNc2ccccc2)cc1		-10.1%
C[C@]1(O)CC[C@H]2[C@@H]3CCC4=CC(=O)CC[C@]4(C)[C@@]3(F)[C@@H](O)C[C@@]21C		16.2%
Oc1ccc(Cl)cc1	inactive	
CCC(C)n1c(=O)[nH]c(C)c(Br)c1=O (stereo not given)		-0.253%
CCCn1cc[n+](C)c1	inactive	
COC[C@H](C)N(C(=O)CCl)c1c(C)csc1C		1.4%
O=c1[nH]c2ccccc2c(=O)o1		-6.14%
CCn1cc[n+](C)c1C	inactive	
C=CCN1CC[C@]23CCCC[C@H]2[C@H]1Cc1ccc(O)cc13		-13% [at 35.6 µM]
NC(=O)CCl		-0.0347%
CN(C)N=O	inactive	
Cc1cccc(N)c1N		17.8%
CCOP(=S)(OCC)Oc1ccc([N+](=O)[O-])cc1	inactive	
CCN(C)N=O		-1.53%
